Assay results: the supplement of paper PMC6555819

System: PPARg:RXRa 30nM:10nM, anti-RXR (NR concentration 30 nM, RXRa partner concentration 10 nM)
Assay: PBM binding z-score (relative to random genomic background probes); higher = stronger binding; sequences stand for … in GC…GCGATTGACAGCGTAGAATGAAGG
Outline: (§1)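 Binding buffer was PBS pH 7.4 with 2% milk, 0.02% Triton X-100, 1 mM DTT, 0.2 mg/mL BSA and 0.4 mg/ml salmon testes DNA. In it, ligand-free nuclear receptor dimers were incubated 1 h on custom Agilent 4×180K protein-binding microarrays carrying double-stranded probes. Antibodies against each partner (one per run) detected binding, and z-scores were calculated against random background probes after regression normalization of scanned fluorescence.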

First: CCTTACGGGTCACTAACAGGTTATAGCATTTGGA
Second: CCTACTAGGCCAAAGGTCATTGATTCCAATGCTC
The PBM binding z-score of the first is lower: 1.37 for the first, 11.4 for the second.

Going from TAGCCTAGGTTATTCAGGGGCCAGTATAGAAAGC to ATCGGAAGGTCGTGAGGTGAGTATACAGAAAGGC, the PBM binding z-score rises from -0.33 to 0.466.

First: CGTCCAAGGTCAATGGTAGGTCAGTGAAAGCATT
Second: TCTAGTTGGTCACGGAGGTCGCACACGACGGGTA
The PBM binding z-score of the first is lower: 1.28 for the first, 2.83 for the second.

Compared with CCGACTGGGGCAGAAAGGTTACCATGCCATCCGG, CCTACTGGGCCAAAAAGGTGATTGATGCCGATAA is lower in PBM binding z-score: 0.457 for the first, -0.119 for the second.

Going from TCATATAGGTAAAGGCGAAAGTCGAACGATATGA to AGAAAGAGGTTAAGATCAGGGAAACAGAATACAT, the PBM binding z-score falls from 3.75 to 1.05.

Going from TCATATAGGTAAGGGTGAAAGTCGAACGATATGA to GGAACGAGGGCATTCGACTTGATAGCATGGCGAT, the PBM binding z-score falls from 3.87 to -0.0237.

Going from AGAATGAGGTTATTAAGATCACGGAATTGCGGTC to ATATGTACGTTAGCTGGGGTCATTCAGACTAGGC, the PBM binding z-score falls from 0.647 to 0.566.

Compared with CCTTTTAGTTGACCATAAGGGCAACCGAAGCTCG, CCTACTGGGCCAAAGTTCATTGATTCCAATGCTC is higher in PBM binding z-score: 0.0181 for the first, 9.33 for the second.

First: ATTCAAAGTTCAGGACGAGGTAACGTAAAGCACG
Second: TCATATATGTAATACAGGTGAAAGTCGGCATCTA
The PBM binding z-score of the first is lower: 1.01 for the first, 3.65 for the second.

Going from TCTCGGAGGACACGAAAGGTCAGAGTTCGACATC to GCTAGCAGGCCATATGGGTCACTCAATGACGGGC, the PBM binding z-score falls from 2.89 to -0.31.

Going from CCAGACAGGTGAAAGGTAACTGAGTCTGGTACGC to AGTCAAAGTTCATCTCGGTAACGTAAGATATGCT, the PBM binding z-score falls from 4.81 to 3.18.

Going from AATACAGGGTCATCGTAGGCTAGAGTACGCACAG to CGTCAAAGTTCAACTAAGGTAACGGAAAGCACGC, the PBM binding z-score falls from 2.52 to 1.99.

First: AATACAGGTTCACTAGGCCAGAGTAGGTACGAAT
Second: ATACCATGGTGATCGTGAGGTCGTTGATACTAAC
The PBM binding z-score of the first is higher: 0.739 for the first, 0.115 for the second.

Going from TCGAGTAGGTTAGGGGCATTCCGAATGGCGTCGA to AATACAGGGTCATCGTAGGCCAGAGTACGCACAG, the PBM binding z-score rises from 1.24 to 2.58.

Compared with ATCTCTAGGTAAAGCTAGTTCAGTGAATGCAAAT, GCGACTGGGGCATCAGCAGGTTACCATCACTTAA is lower in PBM binding z-score: 0.0636 for the first, -0.615 for the second.

Going from CAAACTAAGTCACAGAGGTCAAAGTCCGTGCGTA to TGGCCTAGGTCATTCAGGGGCCAGTATAGAAAGC, the PBM binding z-score falls from 2.63 to 0.133.

Compared with CAAACTAGGTCACGAAGGGTCAAAGTCGAATGAC, TCTTGTAGATCAATAGAGGTTAACAAAGTGCGCT is lower in PBM binding z-score: 7.11 for the first, 2.57 for the second.

Compared with TCTTGTCGATCAAGCAGGTTAAGAAAGCCTGAGT, TAGCCTAGGTCATGCAGGGGCCAGTATAGAAAGC is lower in PBM binding z-score: 2.65 for the first, 0.917 for the second.

Compared with CCTCGGAGGACAACAGGAAGTCAGAGCTGCCAGA, AGTCAACGTTCACTAGGTAACGTAAGATTCAGCT is higher in PBM binding z-score: -1.03 for the first, 0.121 for the second.

First: AAAATGAGGTTATACGTAGATCAGGGAAGAAAGT
Second: TCATATAGTTAAAGGTGAAAGTCGAACGATATGA
The PBM binding z-score of the first is lower: 1.33 for the first, 3.96 for the second.

System: PPARg:RXRa 90nM:30nM, anti-RXR (NR concentration 90 nM, RXRa partner concentration 30 nM)
Assay: as above
Outline: as §1

First: CCTTACGGGTCACTAACAGGTTATAGCATTTGGA
Second: CCTACTAGGCCAAAGGTCATTGATTCCAATGCTC
The PBM binding z-score of the first is lower: 2.83 for the first, 11.8 for the second.

Compared with TAGCCTAGGTTATTCAGGGGCCAGTATAGAAAGC, ATCGGAAGGTCGTGAGGTGAGTATACAGAAAGGC is higher in PBM binding z-score: 0.0793 for the first, 0.932 for the second.

Going from CGTCCAAGGTCAATGGTAGGTCAGTGAAAGCATT to TCTAGTTGGTCACGGAGGTCGCACACGACGGGTA, the PBM binding z-score falls from 3.54 to 2.43.

Compared with CCGACTGGGGCAGAAAGGTTACCATGCCATCCGG, CCTACTGGGCCAAAAAGGTGATTGATGCCGATAA is lower in PBM binding z-score: 1.82 for the first, 0.309 for the second.

First: TCATATAGGTAAAGGCGAAAGTCGAACGATATGA
Second: AGAAAGAGGTTAAGATCAGGGAAACAGAATACAT
The PBM binding z-score of the first is higher: 3.23 for the first, 1.34 for the second.

Going from TCATATAGGTAAGGGTGAAAGTCGAACGATATGA to GGAACGAGGGCATTCGACTTGATAGCATGGCGAT, the PBM binding z-score falls from 3.72 to 0.28.

First: AGAATGAGGTTATTAAGATCACGGAATTGCGGTC
Second: ATATGTACGTTAGCTGGGGTCATTCAGACTAGGC
The PBM binding z-score of the first is higher: 1.6 for the first, 1.33 for the second.

First: CCTTTTAGTTGACCATAAGGGCAACCGAAGCTCG
Second: CCTACTGGGCCAAAGTTCATTGATTCCAATGCTC
The PBM binding z-score of the first is lower: 0.427 for the first, 11.8 for the second.

Compared with ATTCAAAGTTCAGGACGAGGTAACGTAAAGCACG, TCATATATGTAATACAGGTGAAAGTCGGCATCTA is higher in PBM binding z-score: 1.54 for the first, 3.4 for the second.

Going from TCTCGGAGGACACGAAAGGTCAGAGTTCGACATC to GCTAGCAGGCCATATGGGTCACTCAATGACGGGC, the PBM binding z-score falls from 3.12 to 0.766.

Compared with CCAGACAGGTGAAAGGTAACTGAGTCTGGTACGC, AGTCAAAGTTCATCTCGGTAACGTAAGATATGCT is lower in PBM binding z-score: 5.99 for the first, 5.22 for the second.

Compared with AATACAGGGTCATCGTAGGCTAGAGTACGCACAG, CGTCAAAGTTCAACTAAGGTAACGGAAAGCACGC is lower in PBM binding z-score: 4.76 for the first, 4.58 for the second.

Going from AATACAGGTTCACTAGGCCAGAGTAGGTACGAAT to ATACCATGGTGATCGTGAGGTCGTTGATACTAAC, the PBM binding z-score falls from 1.97 to 0.0761.

Going from TCGAGTAGGTTAGGGGCATTCCGAATGGCGTCGA to AATACAGGGTCATCGTAGGCCAGAGTACGCACAG, the PBM binding z-score rises from 1.64 to 4.87.

Compared with ATCTCTAGGTAAAGCTAGTTCAGTGAATGCAAAT, GCGACTGGGGCATCAGCAGGTTACCATCACTTAA is lower in PBM binding z-score: 0.224 for the first, -0.341 for the second.

Compared with CAAACTAAGTCACAGAGGTCAAAGTCCGTGCGTA, TGGCCTAGGTCATTCAGGGGCCAGTATAGAAAGC is lower in PBM binding z-score: 4.18 for the first, 1.5 for the second.

Compared with CAAACTAGGTCACGAAGGGTCAAAGTCGAATGAC, TCTTGTAGATCAATAGAGGTTAACAAAGTGCGCT is lower in PBM binding z-score: 8.2 for the first, 2 for the second.

Compared with TCTTGTCGATCAAGCAGGTTAAGAAAGCCTGAGT, TAGCCTAGGTCATGCAGGGGCCAGTATAGAAAGC is lower in PBM binding z-score: 1.95 for the first, 1.5 for the second.

Compared with CCTCGGAGGACAACAGGAAGTCAGAGCTGCCAGA, AGTCAACGTTCACTAGGTAACGTAAGATTCAGCT is higher in PBM binding z-score: -1.13 for the first, 0.475 for the second.

First: AAAATGAGGTTATACGTAGATCAGGGAAGAAAGT
Second: TCATATAGTTAAAGGTGAAAGTCGAACGATATGA
The PBM binding z-score of the first is lower: 1.9 for the first, 3.79 for the second.
